PubChem BioAssay (Tox21)
Inconclusive results are not listed. Activity calls are given as the source filed them. Unless noted, calls come from the whole dose curve; as a rule, active = well fitted curve in the direction sought with a large enough effect in the repeat runs; inconclusive = weak or mixed curves; inactive = no such curve, though single readings can be large; an effect the other way counts as inactive or inconclusive.

Columns and labels:
[1] = qHTS assay to test for compound auto fluorescence at 535 nm (green) in HEK293 cells (AID 720680)
[2] = qHTS assay to test for compound auto fluorescence at 460 nm (blue) in HEK293 cell free culture (AID 720681)
How it was run: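 Compounds were added to cell-free DMEM with 10% FBS and fluorescence read directly. The blue channel used 405 nm excitation and 460 nm emission, with triamterene as the reference fluorophore.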

[3] = qHTS assay to test for compound auto fluorescence at 535 nm (green) in HEK293 cell free culture (AID 720682)
How it was run: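 Read-out: 485/535 nm fluorescence intensity, calibrated against fluorescein. Medium only (DMEM + 10% FBS, no cells); test compound or DMSO vehicle added by pintool before plate reading.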

[4] = qHTS assay to test for compound auto fluorescence at 590 nm (red) in HEK293 cell free culture (AID 720683)
How it was run: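 Cell-free wells of DMEM with 10% FBS received compound, and intrinsic fluorescence was read at excitation/emission 540/590 nm. Values expressed as equivalence to Rose Bengal sodium.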

[5] = qHTS assay to test for compound auto fluorescence at 590 nm (red) in HepG2 cell free culture (AID 720684)
How it was run: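 Rose Bengal sodium served as the reference for red signal. Test compounds were dispensed into serum-containing MEM (10% FBS) without cells, and plates were read at 540/590 nm.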

[6] = qHTS assay to test for compound auto fluorescence at 460 nm (blue) in HepG2 cell free culture (AID 720685)
How it was run: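 Cell-free plates of MEM plus 10% FBS received 23 nL compound or DMSO vehicle; blue-channel (405/460 nm) intensity scored against triamterene as reference fluorophore.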

[7] = qHTS assay to test for compound auto fluorescence at 535 nm (green) in HepG2 cell free culture (AID 720686)
[8] = qHTS assay to test for compound auto fluorescence at 460 nm (blue) in HepG2 cells (AID 720687)
How it was run: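 HepG2 cells in MEM with 10% FBS, attached overnight at 37 C, were exposed to compound or DMSO for 1 hr at 37 C, 5% CO2. Blue fluorescence was read at 405/460 nm, with triamterene as reference fluorophore.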

[9] = target: Glucocorticoid receptor (Homo sapiens) (UniProt P04150); assay: qHTS assay to identify small molecule agonists of the glucocorticoid receptor (GR) signaling pathway (AID 720691; active = well fitted activation curve with a large enough effect in the signal ratio in the repeat runs, not every such curve was filed as active; the % refers to the signal ratio)
Glucocorticoid receptor (Homo sapiens), sequence (P04150 whole entry, looked up): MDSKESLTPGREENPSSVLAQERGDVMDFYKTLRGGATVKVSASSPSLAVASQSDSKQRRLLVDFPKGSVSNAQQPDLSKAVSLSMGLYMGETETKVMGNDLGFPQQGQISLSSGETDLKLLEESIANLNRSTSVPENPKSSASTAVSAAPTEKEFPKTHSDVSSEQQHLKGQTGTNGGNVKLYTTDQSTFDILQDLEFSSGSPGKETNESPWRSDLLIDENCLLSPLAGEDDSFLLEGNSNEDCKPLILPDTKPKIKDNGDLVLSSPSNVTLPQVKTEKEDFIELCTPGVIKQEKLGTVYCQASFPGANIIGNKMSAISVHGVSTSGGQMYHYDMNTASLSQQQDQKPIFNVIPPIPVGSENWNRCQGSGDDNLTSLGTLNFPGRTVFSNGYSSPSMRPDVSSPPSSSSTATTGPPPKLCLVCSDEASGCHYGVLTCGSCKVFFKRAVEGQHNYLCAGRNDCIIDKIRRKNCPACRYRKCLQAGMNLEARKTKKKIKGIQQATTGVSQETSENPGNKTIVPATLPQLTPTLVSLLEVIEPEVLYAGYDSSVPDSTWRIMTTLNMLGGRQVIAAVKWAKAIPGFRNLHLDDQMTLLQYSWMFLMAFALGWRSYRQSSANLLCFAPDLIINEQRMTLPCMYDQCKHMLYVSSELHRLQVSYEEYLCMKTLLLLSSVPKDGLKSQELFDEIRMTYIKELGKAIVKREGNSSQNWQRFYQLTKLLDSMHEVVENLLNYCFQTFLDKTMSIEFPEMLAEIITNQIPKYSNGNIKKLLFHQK
How it was run: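 Agonist-mode qHTS in HeLa cells stably expressing a glucocorticoid-response-element beta-lactamase reporter. Fluorescence intensity read with FRET substrate (2 h, room temperature) after 18 h compound treatment at 37 C.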

[10] = target: Glucocorticoid receptor (Homo sapiens) (UniProt P04150); assay: qHTS assay to identify small molecule antagonists of the glucocorticoid receptor (GR) signaling pathway (AID 720692; active = well fitted inhibition curve with a large enough effect in the signal ratio in the repeat runs, not every such curve was filed as active; the % refers to the signal ratio)
How it was run: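 Inhibition of dexamethasone-driven (5 nM final) beta-lactamase expression was measured in GRE-reporter HeLa cells over 18 h at 37C. Fluorescence was read after 2 h with the B/G FRET substrate at room temperature.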

[11] = qHTS assay to identify small molecule antagonists of the glucocorticoid receptor (GR) signaling pathway - cell viability counter screen (AID 720693); note: nearly all actives have a fitted effect of over 55% in size
[12] = qHTS assay for identifying genotoxic compounds that show differential cytotoxicity against isogenic chicken DT40 cell lines with known DNA damage response pathways - wild type cell line (AID 743012); note: nearly all actives have a fitted effect of over 60% in size; note: potency is the fitted concentration of half-maximal effect
How it was run: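 Viability by ATP luminescence (CellTiter-Glo, 30 min RT) after 40 h compound treatment at 37 C/5% CO2, using 300 parental DNA repair-proficient DT40 cells per well.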

[13] = qHTS assay for identifying genotoxic compounds that show differential cytotoxicity against isogenic chicken DT40 cell lines with known DNA damage response pathways - Rev3 mutant cell line (AID 743014); note: nearly all actives have a fitted effect of over 55% in size; note: potency is the fitted concentration of half-maximal effect
[14] = qHTS assay for identifying genotoxic compounds that show differential cytotoxicity against isogenic chicken DT40 cell lines with known DNA damage response pathways - Rad54/Ku70 mutant cell line (AID 743015); note: nearly all actives have a fitted effect of over 60% in size; note: potency is the fitted concentration of half-maximal effect
[15] = target: Androgen receptor (Homo sapiens) (UniProt P10275); assay: qHTS assay to identify small molecule antagonists of the androgen receptor (AR) signaling pathway (AID 743035; active = well fitted inhibition curve with a large enough effect in the signal ratio in the repeat runs, not every such curve was filed as active; the % refers to the signal ratio)
Androgen receptor (Homo sapiens), sequence (P10275 whole entry, looked up): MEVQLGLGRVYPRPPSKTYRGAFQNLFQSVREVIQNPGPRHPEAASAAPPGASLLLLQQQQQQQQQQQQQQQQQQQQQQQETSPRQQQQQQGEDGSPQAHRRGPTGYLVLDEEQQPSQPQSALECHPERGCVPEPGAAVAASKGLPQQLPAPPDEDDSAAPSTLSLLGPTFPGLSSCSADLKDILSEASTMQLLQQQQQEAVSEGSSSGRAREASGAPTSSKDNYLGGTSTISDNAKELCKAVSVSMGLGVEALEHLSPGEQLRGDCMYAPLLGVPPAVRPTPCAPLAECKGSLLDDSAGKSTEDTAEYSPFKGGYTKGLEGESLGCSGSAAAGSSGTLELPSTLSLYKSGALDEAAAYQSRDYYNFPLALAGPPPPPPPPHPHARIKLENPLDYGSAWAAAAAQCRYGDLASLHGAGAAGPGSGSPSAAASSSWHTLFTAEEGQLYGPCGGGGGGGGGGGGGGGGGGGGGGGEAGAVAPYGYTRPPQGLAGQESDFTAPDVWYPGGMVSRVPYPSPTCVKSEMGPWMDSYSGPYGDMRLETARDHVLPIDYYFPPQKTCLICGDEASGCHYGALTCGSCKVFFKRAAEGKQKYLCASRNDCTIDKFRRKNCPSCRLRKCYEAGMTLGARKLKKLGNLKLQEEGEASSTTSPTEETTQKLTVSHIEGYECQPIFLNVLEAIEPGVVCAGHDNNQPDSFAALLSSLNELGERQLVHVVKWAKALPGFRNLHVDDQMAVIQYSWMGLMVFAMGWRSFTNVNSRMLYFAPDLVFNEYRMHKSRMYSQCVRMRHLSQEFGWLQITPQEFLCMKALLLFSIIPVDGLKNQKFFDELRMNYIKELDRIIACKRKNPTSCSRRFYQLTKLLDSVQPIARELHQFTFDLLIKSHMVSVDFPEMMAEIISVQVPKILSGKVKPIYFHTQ
How it was run: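 Antagonist mode: AR-bla HEK293 cells co-treated with test compounds and agonist R1881 for 16 h at 37C, 5% CO2. Beta-lactamase activity read as FRET fluorescence after 2 h room-temperature substrate loading.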

[16] = target: Androgen receptor (Homo sapiens) (UniProt P10275); assay: qHTS assay to identify small molecule agonists of the androgen receptor (AR) signaling pathway using the MDA cell line (AID 743040; note: nearly all actives have a fitted effect of over 20% in size)
How it was run: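 Luciferase read-out, ONE-Glo, 30 min RT. Cells: MDA-kb2 AR-luc, MMTV promoter with AR and GR response elements. Compound exposure 16 h, 37C, 0% CO2, after 5 h pre-incubation. qHTS agonist mode.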

[17] = qHTS assay to identify small molecule antagonists of the androgen receptor (AR) signaling pathway using the MDA cell line - cell viability counter screen (AID 743041; note: nearly all actives have a fitted effect of over 45% in size)
How it was run: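 Cytotoxicity counter screen: MDA-kb2 AR-luc cells, compound + R1881, 16 h, 37C, 0% CO2; CellTiter-Fluor added at 15.5 h, fluorescence read after 30 min.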

[18] = target: Androgen receptor (Homo sapiens) (UniProt P10275); assay: qHTS assay to identify small molecule antagonists of the androgen receptor (AR) signaling pathway using the MDA cell line (AID 743042; note: nearly all actives have a fitted effect of over 55% in size)
How it was run: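 MDA-kb2 breast carcinoma cells carrying MMTV-luciferase (AR/GR responsive) were co-treated with compounds and the agonist R1881 for 16 h at 37C. Inhibition read as ONE-Glo luminescence; CellTiter-Fluor fluorescence measured in parallel for cytotoxicity.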

[19] = qHTS assay to identify small molecule antagonists of the androgen receptor (AR) signaling pathway - cell viability counter screen (AID 743033; note: nearly all actives have a fitted effect of over 45% in size)
[20] = target: Androgen receptor (Homo sapiens) (UniProt P10275); assay: qHTS assay to identify small molecule agonists of the androgen receptor (AR) signaling pathway (AID 743036; active = well fitted activation curve with a large enough effect in the signal ratio in the repeat runs, with a control signal flat, not every such curve was filed as active; the % refers to the signal ratio)
How it was run: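 HEK293 cells stably carrying a UAS-driven beta-lactamase reporter (GeneBLAzer AR-UAS-bla-GripTite) were plated at 2,000 cells/well, rested 4 h at 37C, then exposed to compounds in DMSO for 16 h. LiveBLAzer B/G FRET substrate was added for 2 h at room temperature; fluorescence read.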
% is set by controls: 0 for no effect and ±100 for the full control effect.

CC[N+](CC)(CC)CCOc1cccc(OCC[N+](CC)(CC)CC)c1OCC[N+](CC)(CC)CC
inactive: outcome [1] | outcome [2] | outcome [3] | outcome [4] | outcome [5] | outcome [6] | outcome [7] | outcome [8] | Potency [9] | Potency [10] | outcome [11] | Potency [12] | Potency [13] | Potency [14] | Potency [15] | Potency [16] | Potency [17] | outcome [18]

O=S(=O)(O)c1cccc2c(S(=O)(=O)O)cccc12
inactive: outcome [1] | outcome [2] | outcome [3] | outcome [4] | outcome [5] | outcome [6] | outcome [7] | outcome [8] | Potency [9] | Potency [10] | outcome [11] | Potency [12] | Potency [14] | outcome [19]

CCN(C=O)CC
inactive: outcome [1] | outcome [2] | outcome [3] | outcome [4] | outcome [5] | outcome [6] | outcome [7] | outcome [8] | Potency [9] | Potency [10] | outcome [11] | Potency [12] | Potency [13] | outcome [19]

Nc1ccccn1
inactive: outcome [1] | outcome [2] | outcome [3] | outcome [4] | outcome [5] | outcome [6] | outcome [7] | outcome [8] | Potency [9] | Potency [10] | outcome [11] | Potency [12] | Potency [13] | Potency [14] | outcome [19]

COc1cccc(OC)c1C(=O)N[C@@H]1C(=O)N2[C@@H]1SC(C)(C)[C@@H]2C(=O)O
inactive: outcome [1] | outcome [2] | outcome [3] | outcome [4] | outcome [5] | outcome [6] | outcome [7] | outcome [8] | Potency [9] | Potency [10] | outcome [11] | Potency [12] | Potency [13] | Potency [14] | Potency [17]

CC/C=C\CCOC(C)OCC (stereo not drawn)
inactive: outcome [1] | outcome [2] | outcome [3] | outcome [4] | outcome [5] | outcome [6] | outcome [7] | outcome [8] | Potency [9] | Potency [10] | outcome [11] | Potency [12] | Potency [14] | Potency [17]

C[C@H]1[C@H](NC(=O)/C(=N/OC(C)(C)C(=O)O)c2csc(N)n2)C(=O)N1S(=O)(=O)O (stereo in doubt)
inactive: fluorescence, % of fluorescein [1] 0.0034% [at 18.6 µM] | fluorescence, % of fluorescent control [2] 0.0562% [at 18.6 µM] | activity change [3] 0.008% [at 18.6 µM] | fluorescence, % of fluorescent control [4] 0.271% [at 18.6 µM] | fluorescence, % of Rose Bengal [5] 0.467% [at 18.6 µM] | fluorescence, % of fluorescent control [6] 0.104% [at 18.6 µM] | fluorescence, % of fluorescein control [7] 0.102% [at 18.6 µM] | fluorescence, % of fluorescent control [8] 0.0116% [at 18.6 µM] | Potency [9] | Potency [10] | outcome [11] | Potency [12] | Potency [13] | Potency [14] | outcome [19] | Potency [17]

CO/N=C(\C(=O)N[C@@H]1C(=O)N2C(C(=O)O)=C(CSc3nc(=O)c(O)nn3C)CS[C@H]12)c1csc(N)n1
inactive: outcome [1] | outcome [2] | outcome [3] | outcome [4] | outcome [5] | outcome [6] | outcome [7] | outcome [8] | Potency [9] | Potency [10] | outcome [11] | Potency [13] | outcome [19] | Potency [17]

O=C(O)CC(C(=O)O)S(=O)(=O)O (stereo not drawn)
active: Potency [12] 68.6 µM | Potency [13] 61.1 µM
inactive: outcome [1] | outcome [2] | outcome [3] | outcome [4] | outcome [5] | outcome [6] | outcome [7] | outcome [8] | Potency [9] | Potency [10] | outcome [11] | outcome [19] | Potency [17]

C=CCCC(=O)O
inactive: outcome [1] | outcome [2] | outcome [3] | outcome [4] | outcome [5] | outcome [6] | outcome [7] | outcome [8] | Potency [9] | Potency [10] | outcome [11] | Potency [14] | Potency [17]

C1CCC2=NCCCN2CC1
inactive: outcome [1] | outcome [2] | outcome [3] | outcome [4] | outcome [5] | outcome [6] | outcome [7] | outcome [8] | Potency [9] | Potency [10] | outcome [11] | Potency [12] | Potency [13] | Potency [14] | outcome [19] | Potency [17]

CC(C#N)(CCC(=O)O)N=NC(C)(C#N)CCC(=O)O (stereo not drawn)
inactive: outcome [1] | outcome [2] | outcome [3] | outcome [4] | outcome [5] | outcome [6] | outcome [7] | outcome [8] | Potency [9] | Potency [10] | outcome [11] | Potency [14] | outcome [19] | Potency [17]

CC(=O)c1ccc2ccccc2c1
inactive: outcome [1] | outcome [2] | outcome [3] | outcome [4] | outcome [5] | outcome [6] | outcome [7] | outcome [8] | Potency [9] | Potency [10] | outcome [11] | Potency [12] | Potency [14] | outcome [19] | Potency [17]

CCCCN1C=CN(C)C1
inactive: fluorescence, % of fluorescein [1] -0.0653% [at 18.6 µM] | fluorescence, % of fluorescent control [2] -0.116% [at 18.6 µM] | activity change [3] 0.0078% [at 18.6 µM] | fluorescence, % of fluorescent control [4] 0.0298% [at 18.6 µM] | fluorescence, % of Rose Bengal [5] 0.057% [at 18.6 µM] | fluorescence, % of fluorescent control [6] -0.0433% [at 18.6 µM] | fluorescence, % of fluorescein control [7] -0.069% [at 18.6 µM] | fluorescence, % of fluorescent control [8] 0.0295% [at 18.6 µM] | Potency [9] | Potency [10] | outcome [11] | Potency [12] | Potency [13] | Potency [14] | outcome [19] | Potency [17]

CCCCOC(=O)CCC(C)=O
active: Potency [13] 68.6 µM
inactive: outcome [1] | outcome [2] | outcome [3] | outcome [4] | outcome [5] | outcome [6] | outcome [7] | outcome [8] | Potency [9] | Potency [10] | outcome [11] | outcome [19] | Potency [17]

Cc1ccc(C(=O)c2ccccc2)cc1
active: Potency [12] 61.1 µM | Potency [13] 54.5 µM | Potency [14] 68.6 µM
inactive: outcome [1] | outcome [2] | outcome [3] | outcome [4] | outcome [5] | outcome [6] | outcome [7] | outcome [8] | Potency [9] | Potency [10] | outcome [11] | outcome [19] | Potency [15] | outcome [20] | Potency [16] | Potency [17] | outcome [18]
